Two molecules from ChEMBL document CHEMBL3988442, “University of Dundee, Small-Polar-MMV Screening Library” (2021) can be followed below.

SMILES strings stand for the structures. For some assays here: Results with a measured potency or affinity are listed apart. Bounds are passed on as bounds.

Test [1] deals with T1, Methionyl-tRNA synthetase, putative (Leishmania donovani (strain BPK282A1)) (UniProt E9BF75).
T1 sequence (whole entry): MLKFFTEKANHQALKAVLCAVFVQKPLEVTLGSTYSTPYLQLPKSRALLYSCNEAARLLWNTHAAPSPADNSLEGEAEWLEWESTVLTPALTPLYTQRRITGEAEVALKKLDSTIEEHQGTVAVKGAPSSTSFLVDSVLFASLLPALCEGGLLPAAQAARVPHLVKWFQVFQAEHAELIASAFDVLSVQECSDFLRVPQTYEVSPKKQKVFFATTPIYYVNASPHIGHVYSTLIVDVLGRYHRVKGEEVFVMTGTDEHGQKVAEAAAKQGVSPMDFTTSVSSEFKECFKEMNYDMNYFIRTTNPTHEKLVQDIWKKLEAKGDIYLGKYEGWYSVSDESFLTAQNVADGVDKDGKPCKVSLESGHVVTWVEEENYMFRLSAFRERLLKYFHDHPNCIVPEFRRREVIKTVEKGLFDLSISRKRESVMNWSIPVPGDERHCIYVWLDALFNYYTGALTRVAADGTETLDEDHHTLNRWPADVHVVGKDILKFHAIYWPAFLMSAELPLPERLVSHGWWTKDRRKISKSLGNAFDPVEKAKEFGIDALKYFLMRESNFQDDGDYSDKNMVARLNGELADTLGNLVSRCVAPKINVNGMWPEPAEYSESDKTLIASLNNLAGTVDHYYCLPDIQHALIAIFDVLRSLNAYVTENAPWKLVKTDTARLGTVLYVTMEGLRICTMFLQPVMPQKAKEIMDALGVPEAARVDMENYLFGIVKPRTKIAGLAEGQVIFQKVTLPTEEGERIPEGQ
Description: Leishmania donovani Methionine tRNA synthetase (LdMetRS):v7. Dose response assay. Type of test: functional. Also on record: conc 80 nM, time 150 minutes.

The target of test [2] is Protein translocase subunit SecA (Escherichia coli (strain K12)) (UniProt P10408). Description: Assay to Identify E. coli SecA ATPase Inhibitors. It counts as functional. Also on record: scale not given: direction of the effect not stated beside the values. As to conditions: 30 µM.
Chain of Protein translocase subunit SecA (Escherichia coli (strain K12)) (P10408 whole entry): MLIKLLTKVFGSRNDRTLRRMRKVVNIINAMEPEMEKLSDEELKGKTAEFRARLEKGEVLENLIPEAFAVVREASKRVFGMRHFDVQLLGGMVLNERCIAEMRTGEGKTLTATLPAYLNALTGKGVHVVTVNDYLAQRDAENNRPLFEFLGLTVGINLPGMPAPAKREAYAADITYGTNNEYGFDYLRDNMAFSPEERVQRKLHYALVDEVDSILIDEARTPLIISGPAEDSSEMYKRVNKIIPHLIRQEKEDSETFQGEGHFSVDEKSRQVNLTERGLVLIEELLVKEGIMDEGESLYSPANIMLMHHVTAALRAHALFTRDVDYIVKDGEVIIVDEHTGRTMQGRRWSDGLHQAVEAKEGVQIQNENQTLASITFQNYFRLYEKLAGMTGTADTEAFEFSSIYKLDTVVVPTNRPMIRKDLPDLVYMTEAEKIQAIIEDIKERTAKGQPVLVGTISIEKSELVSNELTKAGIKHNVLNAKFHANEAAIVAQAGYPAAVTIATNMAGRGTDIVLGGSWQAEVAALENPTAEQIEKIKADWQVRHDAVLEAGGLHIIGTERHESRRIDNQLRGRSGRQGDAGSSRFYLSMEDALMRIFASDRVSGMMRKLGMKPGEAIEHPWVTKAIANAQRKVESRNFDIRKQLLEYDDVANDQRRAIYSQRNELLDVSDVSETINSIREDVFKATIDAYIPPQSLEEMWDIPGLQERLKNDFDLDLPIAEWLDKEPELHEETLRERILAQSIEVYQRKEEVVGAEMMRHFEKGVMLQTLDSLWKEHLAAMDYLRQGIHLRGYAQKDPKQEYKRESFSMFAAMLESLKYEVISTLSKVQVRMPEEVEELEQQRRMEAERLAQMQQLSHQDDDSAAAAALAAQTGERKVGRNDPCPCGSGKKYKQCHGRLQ
Test [3] deals with T2, Ubiquitin-activating enzyme e1, putative (Leishmania donovani (strain BPK282A1)) (UniProt E9BSI1).
T2 sequence (whole entry): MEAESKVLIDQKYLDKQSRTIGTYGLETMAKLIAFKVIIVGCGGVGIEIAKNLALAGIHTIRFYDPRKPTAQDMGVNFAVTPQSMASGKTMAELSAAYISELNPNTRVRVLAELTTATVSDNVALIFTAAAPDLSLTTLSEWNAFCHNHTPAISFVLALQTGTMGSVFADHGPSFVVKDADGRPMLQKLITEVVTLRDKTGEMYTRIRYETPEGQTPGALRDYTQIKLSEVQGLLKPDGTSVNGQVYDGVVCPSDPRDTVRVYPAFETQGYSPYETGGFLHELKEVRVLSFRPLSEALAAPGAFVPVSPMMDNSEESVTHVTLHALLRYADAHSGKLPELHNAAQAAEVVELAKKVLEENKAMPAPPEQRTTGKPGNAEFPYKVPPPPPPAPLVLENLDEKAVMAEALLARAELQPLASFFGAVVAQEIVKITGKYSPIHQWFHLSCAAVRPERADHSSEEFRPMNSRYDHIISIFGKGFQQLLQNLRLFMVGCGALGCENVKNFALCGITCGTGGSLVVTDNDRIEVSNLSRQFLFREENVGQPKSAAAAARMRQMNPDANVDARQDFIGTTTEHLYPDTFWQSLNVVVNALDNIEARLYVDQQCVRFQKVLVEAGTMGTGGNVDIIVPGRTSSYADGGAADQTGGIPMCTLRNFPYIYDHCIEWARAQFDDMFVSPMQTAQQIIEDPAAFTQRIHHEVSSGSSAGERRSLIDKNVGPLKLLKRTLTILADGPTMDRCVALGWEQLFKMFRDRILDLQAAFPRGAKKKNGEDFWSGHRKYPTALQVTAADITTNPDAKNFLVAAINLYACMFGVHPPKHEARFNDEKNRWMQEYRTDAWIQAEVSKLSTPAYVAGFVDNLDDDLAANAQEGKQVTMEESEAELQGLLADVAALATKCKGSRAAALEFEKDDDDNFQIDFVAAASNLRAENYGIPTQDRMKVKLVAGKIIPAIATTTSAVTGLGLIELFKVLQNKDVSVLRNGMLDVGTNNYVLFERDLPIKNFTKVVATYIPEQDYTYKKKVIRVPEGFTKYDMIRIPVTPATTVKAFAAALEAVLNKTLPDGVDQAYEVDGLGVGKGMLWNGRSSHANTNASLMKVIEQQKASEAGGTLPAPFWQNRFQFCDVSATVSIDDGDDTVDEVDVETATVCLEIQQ
Description: Leishmania donovani Ubiquitin Activating Enzyme (LdE1). Also on record: scale not given: direction of the effect not stated beside the values. It counts as functional. As to conditions: 30 µM.

In test [4] the target is AMP-activated protein kinase, AMPK (Homo sapiens) (UniProt P54646+O43741+P54619+Q9UGJ0+Q9Y478+Q13131+Q9UGI9). Description: AMP-dependent Kinase enzyme assay. An in vitro enzyme assay that detects ADP turnover that is directly proportional to AMPK activity. This uses naive AMPK that is activated during the assay with MK-8722. Type of test: functional. Also on record: scale not given: direction of the effect not stated beside the values. Conditions: 30 µM.

For test [5], the target named is Sialic acid-binding Ig-like lectin 9 (Homo sapiens) (UniProt Q9Y336). The experiment in a line: Hs-Siglec9 ALPHAscreen SOP 20170721. As to conditions: 10 µM. Also on record: scale not given: direction of the effect not stated beside the values. In general terms: In Alpha technology, singlet oxygen from a donor bead excites a nearby acceptor bead.
Chain of Sialic acid-binding Ig-like lectin 9 (Homo sapiens) (Q9Y336 whole entry): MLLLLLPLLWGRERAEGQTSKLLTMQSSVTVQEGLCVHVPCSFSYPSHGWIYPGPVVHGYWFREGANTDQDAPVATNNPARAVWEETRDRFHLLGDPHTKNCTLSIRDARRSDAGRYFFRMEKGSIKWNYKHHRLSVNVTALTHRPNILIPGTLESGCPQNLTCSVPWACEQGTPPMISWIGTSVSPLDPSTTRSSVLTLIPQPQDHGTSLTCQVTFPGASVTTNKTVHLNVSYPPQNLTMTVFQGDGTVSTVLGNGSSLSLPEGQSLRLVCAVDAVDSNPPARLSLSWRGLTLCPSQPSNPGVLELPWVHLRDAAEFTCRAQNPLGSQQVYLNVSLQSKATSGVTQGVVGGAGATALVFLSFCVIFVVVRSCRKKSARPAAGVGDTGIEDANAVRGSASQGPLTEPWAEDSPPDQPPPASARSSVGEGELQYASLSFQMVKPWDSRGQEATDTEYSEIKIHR
The next test deals with Trypanosoma cruzi. Description: Trypanosoma cruzi phosphomannomutase and mannose-1-phosphate guanylyltransferase assay. As to conditions: 10 µM. Type of test: functional. Also on record: scale not given: direction of the effect not stated beside the values.
Test [6] has as its target T3, Arginase-2, mitochondrial (Homo sapiens) (UniProt P78540).
T3 sequence (whole entry): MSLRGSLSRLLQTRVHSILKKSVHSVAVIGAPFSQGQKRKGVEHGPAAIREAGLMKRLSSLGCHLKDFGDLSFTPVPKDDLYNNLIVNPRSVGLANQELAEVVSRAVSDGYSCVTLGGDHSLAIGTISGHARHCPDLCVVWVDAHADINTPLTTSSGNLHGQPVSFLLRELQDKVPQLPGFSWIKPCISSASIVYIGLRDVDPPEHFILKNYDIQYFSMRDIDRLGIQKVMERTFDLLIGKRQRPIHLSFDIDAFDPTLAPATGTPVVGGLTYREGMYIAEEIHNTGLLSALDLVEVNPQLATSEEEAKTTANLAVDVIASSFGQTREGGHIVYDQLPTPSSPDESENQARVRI
The experiment in a line: in vitro enzyme assay to detect the production of urea directly proportional to the activity of Arginase II. It counts as functional. Also on record: scale not given: in the data most compounds retested in dose-response had high values. Conditions: 33.3 µM.

Test [7] deals with T4, Proteasome subunit beta (Trypanosoma cruzi) (UniProt O96673).
T4 sequence (whole entry): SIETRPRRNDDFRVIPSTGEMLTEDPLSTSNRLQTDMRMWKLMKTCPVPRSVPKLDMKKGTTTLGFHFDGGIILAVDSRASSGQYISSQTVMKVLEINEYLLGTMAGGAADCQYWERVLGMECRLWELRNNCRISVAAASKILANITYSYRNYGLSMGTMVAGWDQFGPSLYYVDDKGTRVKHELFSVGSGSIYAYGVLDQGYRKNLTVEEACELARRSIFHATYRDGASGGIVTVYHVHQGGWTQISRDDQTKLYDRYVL
The experiment in a line: Trypanosoma cruzi proteasome chymotrypsin-like activity (TcProtChymo) assay. Conditions: 9.37 µM. Also on record: scale not given: in the data most compounds retested in dose-response had high values. Type of test: functional.

The species entered for another test is Homo sapiens. The experiment in a line: To identify inhibition of the IFN signalling (Jak-Stat) pathway via expression of an eGFP reporter gene under the control of an IFN-stimulated response element (ISRE) containing MxA promoter. It counts as functional. Also on record: scale not given: direction of the effect not stated beside the values. As to conditions: 30 µM. On the technique in general: Reporter assays use an easily measured gene product as a stand-in for the process of interest.

Test [8] addresses T5, Tyrosyl-tRNA synthetase, putative (Trypanosoma cruzi (strain CL Brener)) (UniProt Q4DSP6).
T5 sequence (whole entry): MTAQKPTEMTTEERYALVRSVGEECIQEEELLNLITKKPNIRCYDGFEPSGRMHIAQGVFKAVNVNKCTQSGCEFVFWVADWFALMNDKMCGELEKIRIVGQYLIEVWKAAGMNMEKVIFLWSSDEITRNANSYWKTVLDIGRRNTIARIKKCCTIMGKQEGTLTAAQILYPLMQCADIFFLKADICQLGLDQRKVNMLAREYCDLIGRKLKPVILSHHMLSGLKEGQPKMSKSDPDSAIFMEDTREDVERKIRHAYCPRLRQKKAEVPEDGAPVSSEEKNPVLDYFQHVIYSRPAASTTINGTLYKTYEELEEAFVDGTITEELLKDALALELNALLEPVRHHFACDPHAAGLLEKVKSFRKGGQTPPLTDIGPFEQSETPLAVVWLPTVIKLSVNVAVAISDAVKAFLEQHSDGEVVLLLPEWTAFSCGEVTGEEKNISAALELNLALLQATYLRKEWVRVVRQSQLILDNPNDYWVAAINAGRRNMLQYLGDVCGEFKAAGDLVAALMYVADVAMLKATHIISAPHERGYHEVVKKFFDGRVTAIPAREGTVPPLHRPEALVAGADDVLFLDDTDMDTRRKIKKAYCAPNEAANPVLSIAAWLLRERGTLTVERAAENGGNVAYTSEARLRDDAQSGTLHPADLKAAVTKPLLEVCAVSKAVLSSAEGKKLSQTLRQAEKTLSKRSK
Description: Trypanosoma cruzi tyrosyl tRNA synthetase (TcYRS) _High Tyrosine SOP. It counts as functional. Also on record: scale not given: in the data most compounds retested in dose-response had high values. As to conditions: 30 µM.

In test [9] the target is T5, Tyrosyl-tRNA synthetase, putative (Trypanosoma cruzi (strain CL Brener)). Description: Trypanosoma cruzi tyrosyl tRNA synthetase (TcYRS) SOP. It counts as functional. Also on record: scale not given: direction of the effect not stated beside the values. As to conditions: 30 µM.
Test [10] has as its target Chromo domain-containing protein 1 (Saccharomyces cerevisiae (strain ATCC 204508 / S288c) (Baker's yeast)) (UniProt P32657). The experiment in a line: ScCHD-1 Enzyme Inhibition Assay. Type of test: functional. Also on record: scale not given: in the data most compounds retested in dose-response had high values. Conditions: 30 µM.

Chain of Chromo domain-containing protein 1 (Saccharomyces cerevisiae (strain ATCC 204508 / S288c) (Baker's yeast)) (P32657 whole entry, the tested form may be a part): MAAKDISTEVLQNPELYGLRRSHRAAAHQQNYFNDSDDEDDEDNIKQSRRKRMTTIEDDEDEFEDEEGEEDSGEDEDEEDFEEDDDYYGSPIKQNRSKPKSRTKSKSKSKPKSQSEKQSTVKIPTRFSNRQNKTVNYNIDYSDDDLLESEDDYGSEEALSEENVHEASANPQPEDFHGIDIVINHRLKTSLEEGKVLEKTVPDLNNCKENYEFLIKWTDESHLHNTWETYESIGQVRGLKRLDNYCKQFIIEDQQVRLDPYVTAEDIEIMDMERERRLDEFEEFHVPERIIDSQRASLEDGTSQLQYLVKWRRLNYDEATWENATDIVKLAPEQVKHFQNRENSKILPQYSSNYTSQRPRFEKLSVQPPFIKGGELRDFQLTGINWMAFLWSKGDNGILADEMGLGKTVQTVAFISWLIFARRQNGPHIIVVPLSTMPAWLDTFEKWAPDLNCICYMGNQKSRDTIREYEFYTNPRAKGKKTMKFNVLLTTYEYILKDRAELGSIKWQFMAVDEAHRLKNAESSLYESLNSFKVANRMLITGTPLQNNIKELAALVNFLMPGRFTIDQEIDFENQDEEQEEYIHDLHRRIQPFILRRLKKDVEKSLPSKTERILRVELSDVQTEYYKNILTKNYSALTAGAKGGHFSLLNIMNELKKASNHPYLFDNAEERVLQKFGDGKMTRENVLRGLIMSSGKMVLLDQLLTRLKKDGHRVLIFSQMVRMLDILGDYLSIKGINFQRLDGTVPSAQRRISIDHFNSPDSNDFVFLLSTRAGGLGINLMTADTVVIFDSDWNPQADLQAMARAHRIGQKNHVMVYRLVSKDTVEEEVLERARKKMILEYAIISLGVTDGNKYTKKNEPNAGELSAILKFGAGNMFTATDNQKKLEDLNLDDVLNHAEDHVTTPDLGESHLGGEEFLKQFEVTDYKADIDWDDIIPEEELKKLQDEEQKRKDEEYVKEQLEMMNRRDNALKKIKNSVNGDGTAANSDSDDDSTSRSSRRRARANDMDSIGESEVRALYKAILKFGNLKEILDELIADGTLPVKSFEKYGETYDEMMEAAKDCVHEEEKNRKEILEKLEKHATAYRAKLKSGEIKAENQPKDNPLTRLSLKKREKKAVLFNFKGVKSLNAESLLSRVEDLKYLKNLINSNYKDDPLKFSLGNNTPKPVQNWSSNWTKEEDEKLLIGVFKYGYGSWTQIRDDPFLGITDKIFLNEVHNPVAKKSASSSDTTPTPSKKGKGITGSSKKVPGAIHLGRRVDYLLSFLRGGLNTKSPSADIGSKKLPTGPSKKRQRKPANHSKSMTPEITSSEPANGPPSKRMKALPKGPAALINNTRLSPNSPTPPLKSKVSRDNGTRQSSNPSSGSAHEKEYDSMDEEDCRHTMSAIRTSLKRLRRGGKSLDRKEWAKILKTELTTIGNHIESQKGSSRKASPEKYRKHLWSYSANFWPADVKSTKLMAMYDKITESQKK

As to `Cc1cccnc1NC(=O)NCc1ccc(N2CCNC(=O)C2)cc1`, the PXC50 in test [1] (BOTTOM 2.91901785, HILLSLOPE 1.51189845, MAX_EFFECT 82.83828383, TOP 100.0) was 4.39; in test [1] (BOTTOM 3.848291916, HILLSLOPE 1.411514836, MAX_EFFECT 84.7826087, TOP 100.0), 4.45; in [1] (BOTTOM 5.032769966, HILLSLOPE 1.524648586, MAX_EFFECT 89.96415771, TOP 100.0), 4.48; in test [1] (MAX_EFFECT 2.073365231), < 4; in test [1] (MAX_EFFECT 2.495201536), < 4. In addition, the Percent Effect is -3.51% in [2]; 15.6% in test [3]; 9.04% in test [4]; 11.4% in test [5]; 1.5% with Trypanosoma cruzi; -2.13% in test [6]. The Percent Effect is 8.78% in test [7]; 5.74% in the test listed under Homo sapiens; 41.8% in [8]; 34.1% in test [9]; -8.16% in test [10].

Turning to `Cc1nnc(NCC2(c3ccc(Cl)cc3Cl)CCOCC2)c(C#N)c1C`, the PXC50 in test [1] (MAX_EFFECT 33.25415677) and in test [1] (MAX_EFFECT 41.72535211) was < 4 each time. Further, the Percent Effect in test [2] was -4%; in [3], 0%; in test [4] it was -11.6%; in test [5], 42.2%; in the test on Trypanosoma cruzi, 12.2%; in test [6], 1.91%. The Percent Effect in [7] was 8.97%; in the test filed under Homo sapiens, 10.4%; in test [8], 5.82%; in [9], 2.44%; in [10], -12.2%.
